From PubChem BioAssay (NCI) come the findings set out here.

Among the test systems are HT29 colon; SNB-75 CNS; SNB-19 CNS; U251 CNS; PC-3 prostate; SK-MEL-5 melanoma; UACC-62 melanoma; LOX IMVI melanoma; SK-MEL-28 melanoma.
Test in all cases: NCI-60 one-dose screen, 48 h (100 = growth as untreated, 0 = no growth, -100 = all killed)
Common to all, as to details: 10 µM unless noted

Molecules are shown by their SMILES. This is part of a sample that, as a whole, favours compounds with a hit. Of some 83,000 tested, about 20% had one in any assay.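 Percent growth is the endpoint: 0 to 100 indicates growth inhibition (40 means 60% inhibition), 0 means no net growth, and negative values indicate cell death.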 Values without a mark were called inactive. Calls of active or inactive are those of the source. How the source made its calls: active means growth percent below 10; inactive means the rest.

Turning to `O=C(Nc1cc(Cl)cc(Cl)c1)Nc1ccc2oc(=O)ccc2c1`, the growth is 16.2% in the test with HT29 colon; 39.3% in the test on SNB-75 CNS; 13.3% in the test on SNB-19 CNS; 6.21% (active) with U251 CNS; 1.84% (active) with PC-3 prostate; 29.6% with SK-MEL-5 melanoma. In addition, the growth was 2.84% (active) in the test on UACC-62 melanoma, 14.8% with LOX IMVI melanoma and 9.09% (active) in the test on SK-MEL-28 melanoma.
For the compound `Nc1ccc(-c2nnc(SCc3ccc(O)c4ncccc34)n2-c2ccccc2)cc1`, the growth in the test on HT29 colon is 23.8%; with SNB-19 CNS it was 12.4%; in the test on U251 CNS, 8.88% (active); in the test on PC-3 prostate it was 14.1%; in the test with SK-MEL-5 melanoma it was -54.6% (active); in the test with UACC-62 melanoma, 11.9%. Moreover, the growth with LOX IMVI melanoma is 14%; with SK-MEL-28 melanoma it was 34%.
For the compound `CC(C)Sc1nc(NC2CC2)c(C#N)c(-c2ccccc2)n1`, the growth with HT29 colon is 91.1%; with SNB-75 CNS, 34.7%; with SNB-19 CNS, 90%; in the test with U251 CNS it was 85.1%; in the test on PC-3 prostate it was 92.5%; in the test with SK-MEL-5 melanoma, 100%. The results for the growth with UACC-62 melanoma, in the test on LOX IMVI melanoma and with SK-MEL-28 melanoma were 87.6%, 67.9% and 98.7%, respectively.
Consider `Oc1ccc(CSc2nnc(-c3ccc(Oc4ccccc4)cc3)o2)c2cccnc12`, for which the growth with HT29 colon is 94.4%; with SNB-75 CNS it was -25.3% (active); in the test on SNB-19 CNS, 17.3%; in the test with U251 CNS, -4.12% (active); with PC-3 prostate it was 20.4%; in the test on SK-MEL-5 melanoma it was 16.6%. In addition, the values for the growth with UACC-62 melanoma, with LOX IMVI melanoma and in the test with SK-MEL-28 melanoma were 22.6%, 19.8% and 52.2%, respectively.
Take `O=C(CN1C(=O)S/C(=C\c2ccccc2)C1=O)Nc1ccc(C(=O)/C=C/c2cc3ccccc3nc2Cl)cc1`: the growth was 94.8% in the test with HT29 colon; 93.4% in the test with U251 CNS; 81.6% in the test on PC-3 prostate; 24.3% in the test with SK-MEL-5 melanoma; 66.2% in the test with UACC-62 melanoma; 73.3% in the test on LOX IMVI melanoma. Also, the growth in the test with SK-MEL-28 melanoma is 95.8%.
Consider `CCNC(=O)Oc1ccc(/C(=C(/C)c2ccc(Cl)cc2)c2ccc(OCCN3CCCC3)cc2)cc1`, for which the growth with HT29 colon was 19.6%; in the test with SNB-75 CNS, 85.7%; in the test with SNB-19 CNS, 81.6%; with U251 CNS it was 60.1%; in the test on PC-3 prostate, 82.4%; in the test on SK-MEL-5 melanoma, 86.3%. The growth in the test on UACC-62 melanoma is 98.3%; in the test on LOX IMVI melanoma, 49.2%; in the test with SK-MEL-28 melanoma it was 89%.
Consider `IP(CCCSc1n(Cc2ccc3ccccc3c2)c(-c2ccccc2)c(-c2ccccc2)[n+]1Cc1ccc2ccccc2c1)(c1ccccc1)(c1ccccc1)c1ccccc1`, for which the growth in the test on HT29 colon is 2.7% (active); with SNB-75 CNS, 43%; with SNB-19 CNS it was 16.6%; with U251 CNS, 10.3%; in the test on PC-3 prostate, 32.1%; with SK-MEL-5 melanoma, 67.6%. Moreover, the growth with UACC-62 melanoma is 26.6%; in the test on LOX IMVI melanoma it was 8% (active); in the test with SK-MEL-28 melanoma, 32.8%.
With `N/C(=N\c1nc2c(Cl)cccc2s1)C(Cl)(Cl)Cl`, the growth with HT29 colon was 46.8%; in the test on SNB-19 CNS, 72.7%; in the test on U251 CNS, 57.3%; in the test on PC-3 prostate, 65%; with SK-MEL-5 melanoma, 96.1%; with UACC-62 melanoma, 75.4%. In addition, the growth was 62.4% in the test on LOX IMVI melanoma and 83.3% in the test with SK-MEL-28 melanoma.
Regarding `O=C(CCCCCCN1CC(=O)N2[C@@H](c3ccccc3)c3[nH]c4ccccc4c3C[C@H]2C1=O)NO`, the growth in the test with HT29 colon was 41.9%; in the test on U251 CNS, 51.7%; with PC-3 prostate it was 59.6%; in the test on SK-MEL-5 melanoma, 41.7%; in the test with UACC-62 melanoma it was 18.8%; with LOX IMVI melanoma it was 30.8%. The growth in the test on SK-MEL-28 melanoma was 47%.
For `COc1ccc(/C=N/Nc2nc(N/N=C/c3ccc(OC)cc3O)nc(N3CCOCC3)n2)c(O)c1`, the growth was 56.4% with HT29 colon; 74.4% in the test with SNB-75 CNS; 69.4% in the test on SNB-19 CNS; 45.6% with U251 CNS; 35.8% with PC-3 prostate; 40.6% in the test on SK-MEL-5 melanoma. For the same compound, the growth in the test on UACC-62 melanoma was 69.3%; with LOX IMVI melanoma, 45.4%; in the test with SK-MEL-28 melanoma, 37.4%.
With `N#Cc1c(-c2cccs2)cc(-c2cnccn2)nc1SCC(=O)NNC(=S)Nc1ccc(F)cc1`, the growth is 116% with HT29 colon; 101% in the test with U251 CNS; 99.3% with PC-3 prostate; 89.5% with SK-MEL-5 melanoma; 87.8% with UACC-62 melanoma; 72.1% in the test on LOX IMVI melanoma. In addition, in the test on SK-MEL-28 melanoma, the growth is 114%.
For `Clc1ccc(-c2csc(Nc3cccc(Nc4csc(-c5ccc(Cl)cc5)n4)c3)n2)cc1`, the growth in the test with HT29 colon was 88.1%; in the test on SNB-75 CNS it was 96.8%; in the test on SNB-19 CNS, 85.5%; with U251 CNS, 85.4%; in the test with PC-3 prostate, 74.1%; with SK-MEL-5 melanoma, 96.2%. Also, the growth in the test on UACC-62 melanoma was 76%; in the test on LOX IMVI melanoma, 63.8%; in the test on SK-MEL-28 melanoma it was 92.7%.
`O=c1[nH]c(CCl)nc2c1cnn2-c1ccccc1`: the growth in the test with HT29 colon is 115%; with SNB-75 CNS it was 93.6%; with SNB-19 CNS, 96.4%; in the test with U251 CNS, 103%; with PC-3 prostate, 105%; in the test with UACC-62 melanoma, 96.2%. In addition, the growth with LOX IMVI melanoma is -38.5% (active); with SK-MEL-28 melanoma, 107%.
`O=C1c2c(c3c4cccnc4[nH]c3c3ccc4ccccc4c23)C(=O)N1CCN1CCCCC1`: the growth is 44.8% in the test on HT29 colon; 53.8% in the test with SNB-75 CNS; 41.1% with SNB-19 CNS; 55.1% in the test on U251 CNS; 59.5% in the test on PC-3 prostate; 48.1% with SK-MEL-5 melanoma. The figures for the growth with UACC-62 melanoma and with SK-MEL-28 melanoma were 49.6% and 97%, respectively.
Take `CN1CCN(c2ccc3c(C(N)=O)c(NC(=O)c4ccc(C(C)(C)C)cc4)sc3c2)CC1`: the growth with HT29 colon is 20.4%; in the test on SNB-75 CNS it was 81.6%; with SNB-19 CNS, 76.2%; with U251 CNS, 59.1%; with PC-3 prostate it was 79.2%; in the test on SK-MEL-5 melanoma, 89.7%. Besides, the figures for the growth in the test with UACC-62 melanoma, in the test on LOX IMVI melanoma and in the test with SK-MEL-28 melanoma were 99.5%, -53.3% (active) and 90%, respectively.
Turning to `Cc1ccc(S(=O)(=O)N/N=C/c2cn(-c3ccc(F)cc3)nc2-c2ccc(S(C)(=O)=O)cc2)cc1`, the growth was 105% in the test on HT29 colon; 110% in the test with SNB-75 CNS; 97.1% in the test on SNB-19 CNS; 101% in the test with U251 CNS; 95.4% with PC-3 prostate; 102% in the test with SK-MEL-5 melanoma. Besides, the growth was 91.6% in the test on UACC-62 melanoma, 100% in the test on LOX IMVI melanoma and 106% in the test with SK-MEL-28 melanoma.
